# The campaign covered roughly 340,000 compounds. About 1,000 (0.29%) were called active. Rule as the data show it: inconclusive = inhibition above about 29% without an active follow-up result; inactive = below that. A selection follows. Results with a measured potency or affinity are listed apart.
# Target: Genome polyprotein (Dengue virus type 2 (strain 16681-PDK53)) (UniProt P29991)
# Assay: flavivirus cap methylation enzyme inhibition – biochemical, confirmation dose response, primary screen (AID 588689)
# Settings: Dengue-2 NS5 methyltransferase capping enzyme assay, at 25 µM, stronger effect = higher value
# [1] = measured here: pilot screen replicate inhibition
SMILES,inhibition,inhibition [1]
CN(C1CCCCC1)S(=O)(=O)c1ccc(S(=O)(=O)N2CCN(C(=O)c3ccccc3F)CC2)cc1,-5.65% (inactive),–
Cc1onc(-c2ccccc2)c1C(=O)Nc1ccc(Cl)cn1,-2.24% (inactive),–
Cc1cc(NC(=O)CSCc2nc(-c3cccc(F)c3)oc2C)no1,4.17% (inactive),–
COc1ccc(N(CC(=O)NCCSC2CCCCC2)S(=O)(=O)c2ccc(C)cc2)cc1,-4.51% (inactive),–
Cc1ccc(N2C(=O)C(Cl)=C(N3CCOCC3)C2=O)c(C)c1,5.79% (inactive),–
Cc1cccc(N2C(=O)CC(N3CCOCC3)C2=O)c1 (centres undefined),0% (inactive),–
O=C1C(Cl)=C(N2CCCCCC2)C(=O)N1c1ccccc1,-0.82% (inactive),–
O=C1C(Cl)=C(N2CCCCCC2)C(=O)N1c1ccc(Cl)cc1,2.94% (inactive),–
CN1CCN(C2=C(Cl)C(=O)N(c3cccc(Cl)c3)C2=O)CC1,12.9% (inactive),–
CC1CCCN(C2=C(Cl)C(=O)N(c3cccc(Cl)c3)C2=O)C1 (centres undefined),5.18% (inactive),–
COc1cc(C(=O)C(O)c2ccc(O)c(OC)c2)ccc1O (centres undefined),0% (inactive),–
CN(Cc1cnn(-c2ccc(F)cc2)c1)Cc1nc(Cc2ccccc2)no1,-8.38% (inactive),–
COC(=O)c1ccccc1C(=O)N1CCC(CCC(=O)NC2CC2)CC1,-9.72% (inactive),–
CC(C)NC(=O)CSc1nccc(-c2cccs2)n1,6.26% (inactive),–
CC(=O)C1=NN(c2ccccc2)C2(S1)S/C(=C\c1ccccc1)C(=O)N2c1ccccc1 (centres undefined),3.22% (inactive),–
Cc1ccc(SCCc2cc[n+](CC(=O)c3ccccc3)cc2)cc1,-23.5% (inactive),–
CCOc1ccc(-n2c(SCc3cc(=O)oc4cc(C)ccc34)nnc2-c2cccnc2)cc1,-5.85% (inactive),–
COCC(COS(N)(=O)=O)Cc1ccccc1 (centres undefined),-5.61% (inactive),–
C/C(=N\NS(=O)(=O)c1ccccc1)c1ccc2c(c1)OCCO2,-5.78% (inactive),–
CC(=O)NCCc1nc2cc(NC(=O)c3ccc(F)cc3)ccc2n1C,0.65% (inactive),–
COc1ccc(C2=CC(=O)CC(C)(C)C2)cc1OC,-7.08% (inactive),–

SMILES,inhibition,inhibition [1]
CCn1c(CNC(=O)c2ccccc2F)nnc1SCC(=O)Nc1nncs1,-2.93% (inactive),–
O=C1C(Cl)=C(N2CCCCCC2)C(=O)N1c1ccc(Br)cc1,4.71% (inactive),–
Cc1ccc(N2C(=O)C(Cl)=C(NCCO)C2=O)c(C)c1,-3.68% (inactive),–
O=C1C(Cl)=C(N2CCCC2)C(=O)N1c1ccc(F)cc1,10.2% (inactive),–
COC(=O)c1cccc(N2C(=O)c3cccnc3C2=O)c1,1.12% (inactive),–
Cc1ccc(N2C(=O)C(Cl)=C(N3CCCCCC3)C2=O)c(C)c1,-10.4% (inactive),–
COC(=O)c1cccc(N2C(=O)C3CC=CCC3C2=O)c1 (centres undefined),-7.22% (inactive),–
N=C1c2ccccc2CN1NC(=O)CC12CC3CC(CC(C3)C1)C2,-6.39% (inactive),–
COc1ccc(NCc2nnc(SCC#N)n2-c2ccccc2OC)cc1,4.71% (inactive),–
O=C(COC(=O)COc1ccccc1)NC12CC3CC(CC(C3)C1)C2,3.65% (inactive),–
CC1=CC(C)(C)N(C(=O)CN2C(=O)CCC2=O)c2ccccc21,4.64% (inactive),–
C/C(=N\OCC(=O)Nc1cc(C)cc(C)c1)c1ccc2c(c1)OCCO2,-2.91% (inactive),–
O=C1COC(c2ccccc2O)=NN1CCCl,4.57% (inactive),–
O=C(CN1C(=O)NC2(CCCC2)C1=O)OCCOc1ccc(Br)cc1,-1.44% (inactive),–
CCOC(=O)[C@H](C)N1[C@H](C)[C@H](c2ccccc2)Oc2ccc(Cl)cc2S1(=O)=O,-5.21% (inactive),–
Cc1ccc2cc(C=O)c(Cl)nc2c1,-3.88% (inactive),–
Cc1ccc2cc(C=O)c(N(C)C)nc2c1,1.3% (inactive),–
COc1ccc(C(=O)NC2CCCCCCC2)cc1OC,-1.55% (inactive),–
CN=c1scc(-c2cccs2)n1/N=C/c1ccccc1O,-0.73% (inactive),–
CCN=c1scc(C)n1/N=C/c1ccsc1,2.4% (inactive),–
CN=c1scc(-c2ccco2)n1/N=C/c1ccc(O)c(O)c1,-2.15% (inactive),–

SMILES,inhibition,inhibition [1]
CCN=c1scc(-c2ccco2)n1/N=C/c1ccc(O)cc1,4.53% (inactive),–
CN=c1scc(C)n1/N=C/c1ccc(O)cc1O,2.07% (inactive),–
CN=c1scc(-c2ccccc2F)n1/N=C/c1ccc(O)c(O)c1O,26.9% (inactive),–
CCN=c1scc(C)n1/N=C/c1cc(Br)c(O)c(Br)c1,9.36% (inactive),–
CC(C)N=c1scc(-c2cccs2)n1/N=C/c1ccc(O)c(O)c1O,16.7% (inactive),–
COc1ccc(S(=O)(=O)NCCCN2CCCC2=O)cc1OC,-6.1% (inactive),–
CC(C)(C)[C@@H]1C=C(C(=O)O)[C@H](c2ccc(Cl)cc2)N1S(=O)(=O)c1ccccc1,-3.97% (inactive),-4.61%
Cn1c(SCC(=O)Nc2ccccc2)nc2c([nH]c3ccccc32)c1=O,-11.1% (inactive),–
Nc1ccn([C@@H]2O[C@H](CNC(=O)[C@@H](Cc3cccnc3)NC=O)[C@@H](O)[C@H]2O)c(=O)n1,-7.38% (inactive),–
Cc1cc2nc(C)c3c(n2n1)CCC3,-6.57% (inactive),–
Nn1c(COc2ccccc2F)nnc1SCC(=O)NC1CCCC1,-8.38% (inactive),–
O=C1c2ccccc2NC(c2ccc(-c3ccc(F)cc3)o2)N1O (centres undefined),13.4% (inactive),–
Cc1c(C(=O)O)cccc1-c1ccc(/C=C2/NC(=O)N(c3ccccc3)C2=O)o1,-1.55% (inactive),–
O=C(O)c1ccccc1-c1ccc(/C=C2\SC(=O)N(c3ccccc3)C2=O)o1,25.1% (inactive),–
CN1C(=O)/C(=C/c2ccc(-c3ccccc3[N+](=O)[O-])o2)SC1=Nc1ccc(Cl)c(C(=O)O)c1,24.5% (inactive),–
CC1=NN(c2ccc(C)cc2)C(=O)/C1=C/c1ccc(-c2cc([N+](=O)[O-])ccc2O)o1,21.8% (inactive),–
CCOC(=O)c1cc(-c2ccc(/C=N\n3cnnc3)o2)ccc1Cl,-3.91% (inactive),–
CCCOC(=O)c1cc(-c2ccc(/C=C3/C(=O)N(C)C(=O)C(C#N)=C3C)o2)ccc1Cl,-12.3% (inactive),-8.18%
Cc1ccc(CN2C(=O)N/C(=C/c3ccc(-c4ccc(C(=O)O)cc4)o3)C2=O)cc1,14.9% (inactive),–
CC1=NN(c2ccc(Cl)c(C(=O)O)c2)C(=O)C1,10.9% (inactive),–
